Source: PubChem BioAssay (EPA / NIEHS)
“And” between values parts separate entries of the source, which are not always exact repeats. Equal entries are not always repeated. Where a structure was tested more than once in an assay, its records may differ in their call. The source made the active and inactive calls. The calls were made as follows, unless noted: active = hit-call score of the fitted dose curve at least 0.9, where 1 is the maximum; inactive = score below 0.9.

Assays:
[1] = read-out: Interleukin-1 alpha (IL1a), IL1A (gene 3552); assay: BSK_LPS_IL1a: BioMAP Diversity Plus: LPS Assay for Interleukin-1 alpha (IL1a) Biomarker Activity (AID 2283080); settings: primary human HUVEC with PBMC; actives raise or lower the signal
Outline: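 ELISA read-out of IL-1 alpha from a human primary vascular co-culture (endothelium plus PBMC) under LPS, sampled 24 hours post-dosing. Activity was fitted in both directions relative to DMSO controls.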

[2] = read-out: Monocyte Chemoattractant Protein-1 (MCP1), CCL2 (gene 6347); assay: BSK_LPS_MCP1: BioMAP Diversity Plus: LPS Assay for Monocyte Chemoattractant Protein-1 (MCP1) Biomarker Activity (AID 2283081); settings: primary human HUVEC with PBMC; actives raise or lower the signal;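 as to AC50: secreted MCP-1 protein quantified by ELISA in culture supernatant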
Outline: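 Human endothelial–PBMC co-cultures were dosed with chemical, then LPS-driven MCP-1 levels were quantified by ELISA at 24 h. Activity in either direction was fitted versus DMSO negative control.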

[3] = BSK_LPS_PGE2: BioMAP Diversity Plus: LPS Assay for Prostaglandin E2 (PGE2) Biomarker Activity (AID 2283082); settings: primary human HUVEC with PBMC; actives raise or lower the signal;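 as to AC50: secreted prostaglandin E2 measured by ELISA in LPS-stimulated co-culture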
Outline: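 PGE2 release measured by ELISA in an LPS-activated co-culture of human umbilical vein endothelial cells and peripheral blood mononuclear cells, read at 24 h post-dosing. DMSO served as baseline for bidirectional curve fitting.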

[4] = read-out: Macrophage colony-stimulating factor (MCSF), CSF1 (gene 1435); assay: BSK_LPS_MCSF: BioMAP Diversity Plus: LPS Assay for Macrophage colony-stimulating factor (MCSF) Biomarker Activity (AID 2283083); settings: primary human HUVEC with PBMC; actives raise or lower the signal
Outline: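 ELISA readout of M-CSF after 24 h compound exposure in a human endothelial/PBMC co-culture. Activity, in either direction, is fitted relative to DMSO vehicle.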

[5] = read-out: Tissue Factor, F3 (gene 2152); assay: BSK_LPS_TissueFactor: BioMAP Diversity Plus: LPS Assay for Tissue Factor Biomarker Activity (AID 2283084); settings: primary human HUVEC with PBMC; actives raise or lower the signal
Outline: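 ELISA signal for cell-surface Tissue Factor (CD142) was read 24 h after compound dosing of an LPS-stimulated human endothelial–PBMC primary co-culture. Gain or loss of signal was scored relative to DMSO.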

[6] = read-out: Tumor necrosis factor (Homo sapiens) (UniProt P01375); assay: BSK_LPS_TNFa: BioMAP Diversity Plus: LPS Assay for Tumour Necrosis Factor alpha (TNFa) Biomarker Activity (AID 2283085); settings: primary human HUVEC with PBMC; actives raise or lower the signal;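 as to AC50: TNFa protein level quantified by ELISA in the co-culture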
Outline: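 TNFa was quantified by ELISA in LPS-activated co-cultures of human endothelial cells and PBMC, 24 h post-dosing. Both increases and decreases versus DMSO were fitted.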

[7] = read-out: Vascular cell adhesion molecule 1 (VCAM1), VCAM1 (gene 7412); assay: BSK_LPS_VCAM1: BioMAP Diversity Plus: LPS Assay for Vascular cell adhesion molecule 1 (VCAM1) Biomarker Activity (AID 2283086); settings: primary human HUVEC with PBMC; actives raise or lower the signal
Outline: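 VCAM-1 quantified by ELISA in an LPS-activated co-culture of human endothelial cells and peripheral blood mononuclear cells, read 24 h post-treatment. Fitted in both directions versus DMSO; parallel SRB staining flags overt cytotoxicity.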

[8] = read-out: CD38, CD38 (gene 952); assay: BSK_SAg_CD38: BioMAP Diversity Plus: SAg Assay for CD38 Biomarker Activity (AID 2283087); settings: primary human HUVEC with PBMC; actives raise or lower the signal
Outline: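 CD38 quantified by ELISA (fluorescence) in a superantigen-activated endothelial cell–PBMC co-culture at 24 h post-dose. Activity fitted in both directions relative to DMSO; parallel SRB and Alamar Blue cytotoxicity read-outs.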

[9] = read-out: CD40, CD40 (gene 958); assay: BSK_SAg_CD40: BioMAP Diversity Plus: SAg Assay for CD40 Biomarker Activity (AID 2283088); settings: primary human HUVEC with PBMC; actives raise or lower the signal
Outline: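 Compounds were dosed onto a human primary endothelial–PBMC co-culture, and after 24 h CD40 was quantified by ELISA using a fluorescence signal. Activity in either direction was fitted relative to DMSO.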

[10] = read-out: CD69, CD69 (gene 969); assay: BSK_SAg_CD69: BioMAP Diversity Plus: SAg Assay for CD69 Biomarker Activity (AID 2283089); settings: primary human HUVEC with PBMC; actives raise or lower the signal;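 as to AC50: cell surface CD69 protein quantified by ELISA with fluorescence detection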
Outline: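 ELISA, fluorescence read-out: CD69 on human umbilical vein endothelial cell + PBMC co-culture, 24 h post-dosing. Gain or loss of signal fitted bidirectionally against DMSO baseline.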

[11] = read-out: Monocyte Chemoattractant Protein-1 (MCP1), CCL2 (gene 6347); assay: BSK_SAg_MCP1: BioMAP Diversity Plus: SAg Assay for Monocyte Chemoattractant Protein-1 (MCP1) Biomarker Activity (AID 2283090); settings: primary human HUVEC with PBMC; actives raise or lower the signal
Outline: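 Values derive from bidirectional fitting of ELISA-measured MCP1 against DMSO controls. Readings were taken 24 h after dosing human vascular endothelial cells co-cultured with peripheral blood mononuclear cells under superantigen stimulation.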

[12] = read-out: E-selectin (Homo sapiens) (UniProt P16581); assay: BSK_SAg_Eselectin: BioMAP Diversity Plus: SAg Assay for Eselectin Biomarker Activity (AID 2283091); settings: primary human HUVEC with PBMC; actives raise or lower the signal
Outline: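 Co-culture: HUVEC + PBMC. Dose compound; 24 h. ELISA for E-selectin. Bidirectional fit vs DMSO.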

[13] = read-out: Monokine induced gamma interferon (MIG), CXCL9 (gene 4283); assay: BSK_SAg_MIG: BioMAP Diversity Plus: SAg Assay for Monokine induced gamma interferon (MIG) Biomarker Activity (AID 2283092); settings: primary human HUVEC with PBMC; actives raise or lower the signal
Outline: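 ELISA readout of MIG/CXCL9; primary human umbilical vein endothelial cells co-cultured with peripheral blood mononuclear cells; 24 h post-dose; gain/loss fit vs DMSO baseline.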

[14] = BSK_SAg_PBMCCytotoxicity: PBMC Cytotoxicity Assessment in the BioMAP Diversity Plus: SAg Assay (AID 2283093); settings: primary human HUVEC with PBMC;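 also: PBMC viability measured as Alamar Blue reduction fluorescence at 546/580 nm; fitted both ways against DMSO so a hit may be loss or gain of signal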;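 as to AC50: PBMC superantigen activated with SEB plus TSST-1 one hour after compound addition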
Outline: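 Alamar Blue reduction (6 h, 546/580 nm) reports PBMC cytotoxicity after 90 h superantigen activation (SEB, TSST-1; 20 ng/mL final each) with 1 h compound pre-treatment. Gain or loss of signal fitted versus DMSO.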

[15] = read-out: Interleukin-8 (IL8), CXCL8 (gene 3576); assay: BSK_SAg_IL8: BioMAP Diversity Plus: SAg Assay for Interleukin-8 (IL8) Biomarker Activity (AID 2283094); settings: primary human HUVEC with PBMC; actives raise or lower the signal
Outline: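 ELISA readout of IL-8 from a superantigen-activated endothelial/PBMC primary human co-culture, taken 24 h post-dosing and fitted in both directions against DMSO; parallel SRB total-protein staining flags overt cytotoxicity.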

[16] = BSK_SAg_Proliferation: Cell Proliferation Assessment in the BioMAP Diversity Plus: SAg Assay (AID 2283095); settings: primary human HUVEC with PBMC;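 also: relative cell number as total protein by SRB absorbance in sub-confluent culture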
Outline: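 Relative cell number in the endothelial cell/PBMC co-culture was quantified at 96 h by SRB staining (0.1% SRB, 10% TCA fixation, read at 560 nm). Curves were fitted in both directions relative to DMSO baseline.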

[17] = BSK_SAg_SRB: Viability Assessment in the BioMAP Diversity Plus: SAg Assay (AID 2283096); settings: primary human HUVEC with PBMC;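 also: cells read one day after compound addition; hits may be either gain or loss of signal compared with DMSO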
Outline: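 This overt-cytotoxicity endpoint quantifies protein in human endothelial/PBMC co-cultures at 24 h using SRB absorbance (560 nm) after trichloroacetic acid fixation. Values reflect signal change from the DMSO negative control, fitted bidirectionally.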

[18] = target: human CYP2D6, CYP2D6 (gene 1565) (UniProt P10635); assay: NVS_ADME_hCYP2D6: NovaScreen (NVS) CYP450-related Enzyme Activity (ADME) Assay for human CYP2D6 (AID 2283107; active = hit-call score of the fitted dose curve at least 0.9, where 1 is the maximum)
Outline: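 Insect-cell recombinant enzyme + fluorogenic substrate, cell-free; 1 h incubation; fluorescence intensity readout. Acetonitrile = neg. ctrl/baseline. Single-point 10 uM, duplicate; follow-up concentration series.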

Measured: AC50

Sequence of E-selectin (Homo sapiens) (P16581 whole entry, looked up): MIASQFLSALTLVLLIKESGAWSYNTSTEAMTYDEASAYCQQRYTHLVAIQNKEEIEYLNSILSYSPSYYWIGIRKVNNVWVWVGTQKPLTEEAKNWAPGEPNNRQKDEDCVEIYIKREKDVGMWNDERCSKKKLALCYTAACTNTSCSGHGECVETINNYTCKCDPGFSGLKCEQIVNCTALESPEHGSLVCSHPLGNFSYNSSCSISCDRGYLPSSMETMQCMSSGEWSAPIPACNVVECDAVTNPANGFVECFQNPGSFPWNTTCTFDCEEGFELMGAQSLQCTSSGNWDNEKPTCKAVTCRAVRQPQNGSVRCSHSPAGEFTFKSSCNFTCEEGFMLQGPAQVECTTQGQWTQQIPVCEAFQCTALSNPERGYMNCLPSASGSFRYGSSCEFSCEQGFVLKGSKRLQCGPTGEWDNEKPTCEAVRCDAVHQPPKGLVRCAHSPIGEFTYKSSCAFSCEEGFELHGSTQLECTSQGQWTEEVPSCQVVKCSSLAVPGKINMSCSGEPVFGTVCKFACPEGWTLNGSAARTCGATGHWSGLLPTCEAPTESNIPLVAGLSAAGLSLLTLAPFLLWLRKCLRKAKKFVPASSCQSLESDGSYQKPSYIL
Sequence of Tumor necrosis factor (Homo sapiens) (P01375 whole entry, looked up): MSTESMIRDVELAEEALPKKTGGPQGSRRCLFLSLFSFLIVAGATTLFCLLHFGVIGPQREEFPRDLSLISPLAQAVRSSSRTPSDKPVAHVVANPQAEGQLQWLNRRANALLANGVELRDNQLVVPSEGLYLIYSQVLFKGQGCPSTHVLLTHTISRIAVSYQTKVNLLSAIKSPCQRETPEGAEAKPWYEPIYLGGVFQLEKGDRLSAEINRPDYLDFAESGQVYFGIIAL
Sequence of human CYP2D6, CYP2D6 (gene 1565) (P10635 whole entry, looked up): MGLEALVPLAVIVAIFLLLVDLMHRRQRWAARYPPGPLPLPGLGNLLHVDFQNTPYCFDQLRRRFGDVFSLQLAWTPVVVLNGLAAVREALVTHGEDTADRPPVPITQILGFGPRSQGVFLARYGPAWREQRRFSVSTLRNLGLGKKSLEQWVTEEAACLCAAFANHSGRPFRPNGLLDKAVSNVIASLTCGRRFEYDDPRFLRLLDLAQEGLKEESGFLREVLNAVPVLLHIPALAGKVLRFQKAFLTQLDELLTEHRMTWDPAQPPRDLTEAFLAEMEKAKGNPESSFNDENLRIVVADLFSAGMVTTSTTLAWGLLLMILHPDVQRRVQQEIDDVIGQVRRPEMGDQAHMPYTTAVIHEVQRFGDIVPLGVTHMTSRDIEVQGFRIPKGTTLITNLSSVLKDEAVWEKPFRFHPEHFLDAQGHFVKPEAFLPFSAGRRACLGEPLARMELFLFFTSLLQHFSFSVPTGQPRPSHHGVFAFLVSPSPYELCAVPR

CC(C)(C)c1cc(CCC(=O)NCCCCCCNC(=O)CCc2cc(C(C)(C)C)c(O)c(C(C)(C)C)c2)cc(C(C)(C)C)c1O
not listed: [18]
inactive: all other assays above

O=C1c2c(O)ccc(Nc3ccc(CCO)cc3)c2C(=O)c2c([N+](=O)[O-])ccc(O)c21
inactive: [1] | [6] | [11] | [12] | [17]
active: [2] 20 µM | [3] 29.4 µM | [4] 7.53 µM | [5] 3.97 µM | [7] 20 µM | [8] 20 µM | [9] 25.9 µM | [13] 33.7 µM | [14] 9.47 µM | [15] 0.379 µM | [16] 20 µM | [18] 5 µM

CNS(=O)(=O)C(F)(F)C(F)(F)C(F)(F)C(F)(F)C(F)(F)C(F)(F)C(F)(F)C(F)(F)F
active: [1] 5.38 µM
inactive: [1] | [3] | [4] | [5] | [6] | [7] | [8] | [9] | [10] | [11] | [12] | [13] | [14] | [15] | [16] | [17]

Cc1cc(O)c(C(C)(C)C)cc1C(C)(C)C
active: [1] 5.31 µM | [2] 9.04 µM | [4] 5.29 µM | [5] 5.3 µM | [6] 9.79 µM | [7] 5.9 µM | [8] 10.1 µM | [9] 5.09 µM | [10] 5.18 µM | [11] 7.3 µM | [12] 5.34 µM | [13] 10.2 µM | [14] 3.79 µM | [15] 5.33 µM | [16] 3.82 µM | [17] 6.3 µM
inactive: [3]

CO[Si](C)(CCC(F)(F)C(F)(F)C(F)(F)C(F)(F)C(F)(F)C(F)(F)F)OC
not listed: [18]
inactive: all other assays above

OCC(O)CC(F)(F)C(F)(F)C(F)(F)C(F)(F)C(F)(F)C(F)(F)C(F)(F)C(F)(F)F (stereo not drawn)
not listed: [18]
inactive: all other assays above

NC(=O)C(F)(F)C(F)(F)C(F)(F)C(F)F
not listed: [18]
inactive: all other assays above

C=C(C)C(=O)OCC(F)(F)C(F)(F)C(F)(F)C(F)F
active: [4] 0.646 µM
inactive: [1] | [3] | [4] | [5] | [6] | [7] | [8] | [9] | [10] | [11] | [12] | [13] | [14] | [15] | [16] | [17]

O=S(=O)(OCC(F)(F)F)C(F)(F)C(F)(F)C(F)(F)C(F)(F)F
inactive: [1] | [3] | [4] | [5] | [7] | [8] | [9] | [11] | [12] | [13] | [14] | [15] | [16] | [17]
active: [1] 30 µM | [5] 9.88 µM | [6] 43.7 µM and 16.3 µM | [15] 30 µM

O=S(=O)(O)CCC(F)(F)C(F)(F)C(F)(F)C(F)(F)F
not listed: [10] | [18]
inactive: all other assays above

NC(O)(C(F)(F)F)C(F)(F)F
not listed: [10] | [18]
inactive: all other assays above

OCCCCC(F)(F)C(F)(F)C(F)(F)C(F)(F)F
not listed: [18]
inactive: all other assays above
